# Measured values from PubChem BioAssay (NCATS).
# Results filed as inconclusive are left out. Calls of active or inactive are those of the source. Unless noted, the call rests on the fitted dose curve; in most records, active means well fitted curve in either direction with a large enough effect (not every such curve was filed as active); inconclusive means small, poorly fitted or top-dose-only effect, or another doubt; inactive means flat fitted curve, though single readings scatter.
# Tests used:
# [1] = AP1 Signaling Pathway (AID 357);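 further: ME-180 reporter cells stimulated with EGF at its EC50 level; on the % scale 0 is the no-effect control and ±100 the full control effect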
# Summary of the method: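 Beta-lactamase reporter under AP-1 response element, ME-180 background. Stimulus: EC50 EGF. Compound exposure 5 h, 37 °C. Detection: CCF4, 2.5 h RT, 460/530 nm. Values: AC50 from titration.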
# [2] = molecular target: Cytochrome P450 1A2 (Homo sapiens) (UniProt P05177); assay: p450-cyp1a2 (AID 410; calls by dose curve; further: potency means the concentration at half of the fitted maximal effect;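 on activity change, negative = inhibition: -100% = full effect of reference inhibitor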)
# Cytochrome P450 1A2 (Homo sapiens), sequence (P05177 whole entry, looked up): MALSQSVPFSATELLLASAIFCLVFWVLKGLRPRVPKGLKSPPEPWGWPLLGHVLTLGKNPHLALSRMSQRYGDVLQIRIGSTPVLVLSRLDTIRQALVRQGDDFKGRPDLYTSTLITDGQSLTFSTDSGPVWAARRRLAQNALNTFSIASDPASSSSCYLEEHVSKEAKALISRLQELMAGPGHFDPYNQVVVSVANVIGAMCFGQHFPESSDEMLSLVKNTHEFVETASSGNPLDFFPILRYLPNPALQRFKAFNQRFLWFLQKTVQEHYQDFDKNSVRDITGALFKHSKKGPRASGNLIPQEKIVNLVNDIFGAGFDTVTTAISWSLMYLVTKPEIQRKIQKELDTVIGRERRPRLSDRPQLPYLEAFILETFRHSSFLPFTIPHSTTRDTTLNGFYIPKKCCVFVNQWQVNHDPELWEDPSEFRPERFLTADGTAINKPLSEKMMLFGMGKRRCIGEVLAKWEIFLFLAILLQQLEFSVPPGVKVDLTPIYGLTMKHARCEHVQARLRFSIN
# Summary of the method: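 Human CYP1A2 (20nM) demethylated Luciferin-ME at its Km (100uM) in 100mM KPO4. After 10 min compound preincubation, NADPH regeneration ran the reaction 60 min at room temperature. Luciferin was read by luminescence, normalized to 57 uM furafylline.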
# [3] = NFAT Signaling Pathway (AID 444); conditions: Jurkat NFAT-bla M1, carbachol, beta-lactamase ratio, 5 h; at 17.2 µM (top of the series) unless noted;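 further: carbachol stimulus at about its EC50 of 1 µM final; on the % scale 0 is the no-effect control and ±100 the full control effect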
# Summary of the method: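 Jurkat cells carrying an NFAT-driven β-lactamase reporter and co-transfected muscarinic M1 receptor were treated with compound plus carbachol (1 uM final, an EC50 level) for 5 h at 37 °C. CCF4 loading followed for 1 h at RT; 460/530 nm ratio gave %activity.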
# [4] = Stat Signaling Pathway (AID 446);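 further: ME-180 cervical cancer cells given 40 pM IL-6 alongside compound; SIE-controlled beta-lactamase reporter measured as 460/530 nm FRET emission ratio; on the % scale 0 is the no-effect control and ±100 the full control effect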
# Summary of the method: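 ME-180 cells carrying a SIE-driven beta-lactamase reporter are stimulated with 40 pM IL-6 for 5 h at 37C in the presence of compound. The 460/530 nm FRET substrate ratio is read after 2.5 h at RT. Data are normalised to 300 pM IL-6 and to 125 nM JAK inhibitor controls.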
# [5] = molecular target: Glucocorticoid receptor (Homo sapiens) (UniProt P04150); assay: GR-EFC Redistribution (AID 451; calls by dose curve; further: potency means the concentration at half of the fitted maximal effect); conditions: CHO-K1 GR-EFC translocation, beta-gal luminescence, 2 h
# Glucocorticoid receptor (Homo sapiens), sequence (P04150 whole entry, looked up, the tested form may be a part): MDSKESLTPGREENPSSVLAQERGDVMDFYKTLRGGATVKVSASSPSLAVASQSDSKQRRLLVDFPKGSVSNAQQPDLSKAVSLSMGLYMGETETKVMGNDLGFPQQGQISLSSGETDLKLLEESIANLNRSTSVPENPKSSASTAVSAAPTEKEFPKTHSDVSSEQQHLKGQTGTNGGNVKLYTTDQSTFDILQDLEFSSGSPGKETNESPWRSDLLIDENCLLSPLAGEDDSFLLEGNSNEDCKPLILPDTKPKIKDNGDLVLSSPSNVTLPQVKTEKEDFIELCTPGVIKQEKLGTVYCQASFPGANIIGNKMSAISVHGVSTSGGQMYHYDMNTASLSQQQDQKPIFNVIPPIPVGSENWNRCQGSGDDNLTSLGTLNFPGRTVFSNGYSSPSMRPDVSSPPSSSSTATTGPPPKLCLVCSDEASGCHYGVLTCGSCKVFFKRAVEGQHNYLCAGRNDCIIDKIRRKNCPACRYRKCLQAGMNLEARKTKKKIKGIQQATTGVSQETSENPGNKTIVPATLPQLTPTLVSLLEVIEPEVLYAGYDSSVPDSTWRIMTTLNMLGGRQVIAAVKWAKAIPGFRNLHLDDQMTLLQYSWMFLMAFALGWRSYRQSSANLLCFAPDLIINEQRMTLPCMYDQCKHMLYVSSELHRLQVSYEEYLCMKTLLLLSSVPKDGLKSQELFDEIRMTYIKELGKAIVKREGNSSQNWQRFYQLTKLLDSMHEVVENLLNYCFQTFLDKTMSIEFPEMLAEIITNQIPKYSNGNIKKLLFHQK
# Summary of the method: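 CHO-K1 cells stably expressing nuclear-localized β-gal enzyme acceptor and GR fused C-terminally to the enzyme donor fragment; ligand-driven nuclear translocation restores β-gal by complementation. Compounds titrated up to 46 uM final, 2 h at 37 °C; luminescence read.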
# [6] = molecular target: Mitogen-activated protein kinase 10 (Mus musculus) (UniProt Q61831); assay: JNK3 AlphaScreen Assay (AID 530);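 further: kinase came from lysate of stimulated human HepG2 cells; signal reports phosphorylation of biotinylated GST-cJun 1-79 at Ser73 with 10 µM ATP; on the % scale 0 is the no-effect control and ±100 the full control effect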
# Summary of the method: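 JNK3 came from HepG2 lysates pre-activated with IL-1beta and TNF-alpha and phosphorylated biotinylated GST-cJun (1-79) at 10 uM ATP, pH 7.6, room temperature. Compounds were titrated. AlphaScreen signal used anti-phospho-cJun (Ser73) antibody.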
# [7] = molecular target: 3',5'-cyclic-AMP phosphodiesterase 4B (Homo sapiens) (UniProt Q07343); assay: qHTS Assay for Inhibitors of PDE-IV (AID 607; active means well fitted activation curve with a large enough effect in the main read-out, with a control signal flat, not every such curve was filed as active; further: % of control where 0% means no effect)
# 3',5'-cyclic-AMP phosphodiesterase 4B (Homo sapiens), sequence (Q07343 whole entry, looked up): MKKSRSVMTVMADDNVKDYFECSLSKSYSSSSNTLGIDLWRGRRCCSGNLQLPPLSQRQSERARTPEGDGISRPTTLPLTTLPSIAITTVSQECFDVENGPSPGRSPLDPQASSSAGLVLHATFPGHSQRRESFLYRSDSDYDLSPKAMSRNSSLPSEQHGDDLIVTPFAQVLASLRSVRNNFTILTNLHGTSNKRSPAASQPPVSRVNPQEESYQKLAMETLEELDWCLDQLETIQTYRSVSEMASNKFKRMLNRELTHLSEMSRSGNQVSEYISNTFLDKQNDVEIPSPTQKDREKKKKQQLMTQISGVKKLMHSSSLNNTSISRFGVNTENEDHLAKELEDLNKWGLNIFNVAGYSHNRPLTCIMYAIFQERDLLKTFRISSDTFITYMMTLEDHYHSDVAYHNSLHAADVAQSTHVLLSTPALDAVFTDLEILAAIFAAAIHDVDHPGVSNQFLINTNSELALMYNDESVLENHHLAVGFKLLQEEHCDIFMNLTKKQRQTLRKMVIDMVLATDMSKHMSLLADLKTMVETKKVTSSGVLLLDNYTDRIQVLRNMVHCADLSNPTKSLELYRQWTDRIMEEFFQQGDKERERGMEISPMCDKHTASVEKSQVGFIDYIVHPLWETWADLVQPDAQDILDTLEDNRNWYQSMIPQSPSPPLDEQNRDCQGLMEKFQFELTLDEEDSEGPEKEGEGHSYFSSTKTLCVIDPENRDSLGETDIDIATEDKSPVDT
# Summary of the method: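 HEK293 ACTOne cells with CNG channel (1000/well), endogenous PDE4; membrane potential dye, compounds up to 22.9 uM final. Fluorescence Ex 535/Em 590; RO 20-1724 (100 uM final) as reference.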
# [8] = qHTS Assay for Lipid Storage Modulators (AID 1519; calls by dose curve); conditions: Drosophila S3 cells, BODIPY lipid droplet/cell ratio, laser cytometry, cells loaded with oleic acid
# Summary of the method: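 Cells seeded at 5,000 per well were treated with compounds over a concentration series and loaded with oleic acid (400 uM, as added). Lipid droplet fluorescence (488 nm excitation, 500-530 nm channel) was read by laser-scanning cytometry and normalized to 20 uM Triacsin C.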
# [9] = molecular target: Ubiquitin carboxyl-terminal hydrolase 1 (Homo sapiens) (UniProt O94782); assay: Inhibitors of USP1/UAF1: Pilot qHTS (AID 504865; active means well fitted inhibition curve with a large enough effect;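 further: rhodamine fluorescence freed from ubiquitin-rhodamine substrate followed over time; top concentration of the series differs between compounds; on the % scale 0 is the no-effect control and ±100 the full control effect; nearly all actives have a fitted effect of over 35% in size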)
# Ubiquitin carboxyl-terminal hydrolase 1 (Homo sapiens), sequence (O94782 whole entry, looked up): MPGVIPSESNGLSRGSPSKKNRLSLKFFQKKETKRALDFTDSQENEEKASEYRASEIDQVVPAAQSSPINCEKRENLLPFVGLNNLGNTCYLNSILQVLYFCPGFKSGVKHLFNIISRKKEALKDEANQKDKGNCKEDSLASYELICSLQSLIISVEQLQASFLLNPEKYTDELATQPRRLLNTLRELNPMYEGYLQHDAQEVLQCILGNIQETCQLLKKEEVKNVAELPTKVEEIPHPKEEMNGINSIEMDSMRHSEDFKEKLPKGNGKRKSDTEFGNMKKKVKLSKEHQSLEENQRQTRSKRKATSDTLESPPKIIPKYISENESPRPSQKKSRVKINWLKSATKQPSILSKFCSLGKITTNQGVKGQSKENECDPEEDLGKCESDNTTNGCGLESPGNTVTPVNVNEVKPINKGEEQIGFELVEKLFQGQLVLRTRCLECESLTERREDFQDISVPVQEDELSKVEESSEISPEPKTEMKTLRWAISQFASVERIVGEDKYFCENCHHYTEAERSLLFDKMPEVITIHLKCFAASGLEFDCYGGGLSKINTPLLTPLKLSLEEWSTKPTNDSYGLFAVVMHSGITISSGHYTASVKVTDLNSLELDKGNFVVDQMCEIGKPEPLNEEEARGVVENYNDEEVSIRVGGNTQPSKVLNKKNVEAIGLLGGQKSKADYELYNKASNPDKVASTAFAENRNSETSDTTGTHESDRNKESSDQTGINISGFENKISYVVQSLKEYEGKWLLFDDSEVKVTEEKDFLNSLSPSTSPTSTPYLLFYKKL
# Summary of the method: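 Deubiquitinase activity followed as kinetic rhodamine fluorescence release from 150 nM Ub-Rho. 1 nM USP1/UAF1 with compound, after 15 min room-temperature preincubation, in HEPES pH 7.8 buffer containing TCEP, EDTA, BSA and Tween-20.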
# [10] = molecular target: Luciferin 4-monooxygenase (Photinus pyralis) (UniProt P08659); assay: Biochemical firefly luciferase enzyme assay for NPC (AID 624030; active means well fitted inhibition curve with a large enough effect;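 further: purified P. pyralis luciferase at 10 nM with luciferin and ATP substrate; 0% = DMSO and -100% = full luciferase inhibition by PTC124 control; nearly all actives have a fitted effect of over 70% in size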)
# Luciferin 4-monooxygenase (Photinus pyralis), sequence (P08659 whole entry, looked up): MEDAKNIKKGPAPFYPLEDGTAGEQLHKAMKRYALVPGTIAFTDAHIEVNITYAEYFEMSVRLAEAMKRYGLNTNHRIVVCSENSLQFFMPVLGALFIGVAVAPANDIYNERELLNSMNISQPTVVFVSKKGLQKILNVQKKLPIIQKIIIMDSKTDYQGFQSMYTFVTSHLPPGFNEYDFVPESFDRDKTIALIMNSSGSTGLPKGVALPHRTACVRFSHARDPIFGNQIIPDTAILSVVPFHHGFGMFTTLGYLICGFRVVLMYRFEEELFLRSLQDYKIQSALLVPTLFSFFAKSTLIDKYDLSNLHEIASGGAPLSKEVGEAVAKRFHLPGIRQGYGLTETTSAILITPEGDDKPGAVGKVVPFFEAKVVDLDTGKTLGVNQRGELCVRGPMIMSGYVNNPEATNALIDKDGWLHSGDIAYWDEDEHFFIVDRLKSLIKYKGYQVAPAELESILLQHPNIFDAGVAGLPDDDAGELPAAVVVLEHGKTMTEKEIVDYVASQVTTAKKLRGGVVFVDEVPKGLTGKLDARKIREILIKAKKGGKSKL
# Summary of the method: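 Counter-screen for direct inhibition of the luciferase enzyme by approved-drug library compounds, run at 10 nM enzyme in 50 mM Tris acetate (final). Luminescence was read within 5 min of enzyme-buffer addition and normalized to PTC124 versus DMSO (0%).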
# [11] = molecular target: Glucocorticoid receptor (Homo sapiens) (UniProt P04150); assay: GR-GFP Redistribution (AID 450;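 active means compounds whose dose series gives a full or clear partial fitted curve of increased nuclear translocation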; further: potency means the concentration at half of the fitted maximal effect); conditions: U2OS GR-GFP nuclear translocation, laser cytometry, 2 h
# [12] = measured here: cell count channel max response
# [13] = measured here: lipid channel max response
Structure (SMILES),outcome [1],Potency [2],"activity change, negative = inhibition [3]",outcome [4],Potency [5],Potency [6],outcome [7],"activity change, negative = inhibition ([8]; at 25.7 µM (top of the series))","max response [8, 12] [%]","max response [8, 13] [%]",Potency [9],Potency [10],Potency [11],"activity change, negative = inhibition ([8]; at 57.5 µM (top of the series))"
C/C(=C(/CCO)SSC[C@@H]1CCCO1)N(C=O)Cc1cnc(C)nc1N,inactive,inactive,-21.3% (inactive),inactive,> 20.6 µM (inactive),inactive,inactive,-0.641% (inactive),-21,-20.8,inactive,inactive,–,–
Cc1noc(C)c1-c1nc(Nc2ccncc2)c2ccccc2n1,inactive,0.1 µM (active),-11.9% [at 7.69 µM] (inactive),inactive,> 46 µM (inactive),inactive,–,–,-5.56,-10.6,–,–,> 46 µM (inactive),-8.29% (inactive)
CC(C)(C)CC(C)(C)c1ccc(OCOCCOCCO)c(Cc2cc(C(C)(C)CC(C)(C)C)cc(Cc3cc(C(C)(C)CC(C)(C)C)ccc3OCOCCOCCO)c2OCOCCOCCO)c1,inactive,inactive,-20.3% (inactive),inactive,> 20.6 µM (inactive),inactive,inactive,-6.93% (inactive),-10.1,-15.2,–,–,> 20.6 µM (inactive),–
COc1ccc2c3c([nH]c2c1)[C@@H]1C[C@@H]2[C@@H](C[C@H](O)[C@H](OC)[C@H]2C(=O)O)CN1CC3,inactive,inactive,-14.4% (inactive),inactive,> 20.6 µM (inactive),inactive,inactive,-2.35% (inactive),-18.6,-20,inactive,–,> 20.6 µM (inactive),–
CC(C)(N=NC(C)(C)C(=N)N)C(=N)N,inactive,inactive,3.21% [at 7.69 µM] (inactive),inactive,> 9.22 µM (inactive),inactive,inactive,–,-8.52,0.846,inactive,–,> 46 µM (inactive),6.18% (inactive)
Cc1onc(-c2c(Cl)cccc2Cl)c1C(=O)N[C@H]1C(=O)N2[C@H]1SC(C)(C)[C@H]2C(=O)O,inactive,inactive,-5.49% (inactive),inactive,> 20.6 µM (inactive),inactive,inactive,-2.5% (inactive),-2.7,-4.28,inactive,–,> 20.6 µM (inactive),–
Clc1cnccn1,inactive,inactive,-22.8% (inactive),inactive,> 20.6 µM (inactive),inactive,inactive,2.5% (inactive),8.49,10.5,inactive,–,> 20.6 µM (inactive),–
